According to PubChem BioAssay (NCI):
Compounds without any hit were thinned out: in the full panel of roughly 79,000, 15% have a hit. The source made the active and inactive calls. Cut-off read from the data, not from the text of the source: active = growth inhibition above about 70%; inactive = the rest.

What was measured:
[1] = NCI Yeast Anticancer Drug Screen. Data for the wt1 strain (AID 149);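 note: 0% = growth of vehicle-treated wt1 cultures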; settings: S. cerevisiae wt1 strain (SPY 50644) growth inhibition, hits give high values
How it was run: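 Yeast wt1 strain exposed to compounds; growth inhibition measured relative to vehicle-treated controls.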

[2] = NCI Yeast Anticancer Drug Screen. Data for the rad50EPP+ strain (AID 151);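 note: 0% = growth of vehicle-treated control cultures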; settings: S. cerevisiae rad50 mutant strain, hits give high values
How it was run: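 Strain rad50EPP+; compound exposure; % growth inhibition vs vehicle.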

[3] = NCI Yeast Anticancer Drug Screen. Data for the mgt1 strain (AID 153); settings: S. cerevisiae mgt1 mutant growth inhibition, hits give high values
How it was run: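 Read-out: yeast growth inhibition vs vehicle control. Strain mgt1, drawn from a panel altered in DNA damage repair or cell cycle control.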

[4] = NCI Yeast Anticancer Drug Screen. Data for the rad50 strain (AID 155);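 note: 0% = growth of vehicle-only cultures of the same strain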; settings: S. cerevisiae rad50 strain growth inhibition, hits give high values
How it was run: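 Yeast carrying a defined DNA repair defect were exposed to test compounds, and growth was compared with vehicle-treated controls to give percent inhibition.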

[5] = NCI Yeast Anticancer Drug Screen. Data for the mec2-1 strain (AID 157); settings: S. cerevisiae mec2-1 strain, hits give high values
How it was run: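 Cells of the genetically defined mec2-1 yeast strain are incubated with test compound. Inhibition of growth is calculated against vehicle-treated controls.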

[6] = NCI Yeast Anticancer Drug Screen. Data for the rad14 strain (AID 159);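 note: 0% = growth of vehicle-treated control cultures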; settings: S. cerevisiae rad14 strain growth inhibition, hits give high values
How it was run: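 Yeast cells carrying a defined DNA-repair defect were exposed to compounds, and growth inhibition was calculated relative to vehicle-treated control cultures.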

[7] = NCI Yeast Anticancer Drug Screen. Data for the sgs1 mgt1 strain (AID 161);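 note: 0% = growth of cultures given vehicle only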; settings: S. cerevisiae sgs1 mgt1 strain, hits give high values
How it was run: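 Read-out: growth inhibition vs vehicle controls. Cells: mutant yeast strain deficient in DNA damage repair.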

[8] = NCI Yeast Anticancer Drug Screen. Data for the CLN2oe strain (AID 163);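 note: 0% = growth of vehicle-only control cultures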; settings: S. cerevisiae CLN2oe strain, hits give high values
How it was run: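 Strain altered in cell-cycle control, incubated with compound; growth compared to solvent-treated controls.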

[9] = NCI Yeast Anticancer Drug Screen. Data for the cln2 rad14 strain (AID 165);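 note: 0% = growth equal to vehicle treated cultures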; settings: S. cerevisiae cln2 rad14 strain, hits give high values
How it was run: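 The screen exposed genetically defined yeast (cln2 rad14) to test compounds and scored growth inhibition relative to vehicle-treated controls.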

[10] = NCI Yeast Anticancer Drug Screen. Data for the bub3 strain (AID 167); settings: S. cerevisiae bub3 mutant strain, hits give high values
How it was run: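 Compounds were applied to a genetically altered yeast strain carrying a cell-cycle control defect. Growth inhibition was scored against vehicle-treated controls.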

[11] = NCI Yeast Anticancer Drug Screen. Data for the wt2 strain (AID 169);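 note: 0% = growth of vehicle-treated yeast cultures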; settings: S. cerevisiae wt2 strain growth inhibition, hits give high values
How it was run: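 Steps: yeast strain treated with compound; growth recorded; inhibition calculated relative to cultures given vehicle alone.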

[12] = NCI Yeast Anticancer Drug Screen. Data for the mlh1 strain (AID 171);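 note: 0% = growth of vehicle-treated control cultures of the same strain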; settings: S. cerevisiae mlh1 strain growth inhibition, hits give high values
How it was run: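 Yeast screen: mutant strain plus compound, growth scored against vehicle control wells.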

[13] = NCI Yeast Anticancer Drug Screen. Data for the sgs1 strain (AID 173);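 note: 0% = growth of vehicle-only control cultures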; settings: S. cerevisiae sgs1 mutant, hits give high values
How it was run: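 Inhibition of yeast growth served as the measure. The mutant strain was treated with each compound, and growth was normalised to cultures receiving vehicle alone.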

[14] = NCI Yeast Anticancer Drug Screen. Data for the mlh1 rad18 strain (AID 175); settings: S. cerevisiae mlh1 rad18 strain growth inhibition, hits give high values
How it was run: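 Compound-treated yeast growth, normalised to vehicle controls. Strain bears defined DNA repair mutations.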

[15] = NCI Yeast Anticancer Drug Screen. Data for the rad18 strain (AID 177); settings: S. cerevisiae rad18 mutant growth inhibition, hits give high values
How it was run: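 Inhibition values reflect reduced yeast growth compared with vehicle-treated controls, using a strain engineered with a DNA damage repair defect.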

[16] = NCI Yeast Anticancer Drug Screen. Data for the rad52 strain (AID 147);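 note: 0% = growth of vehicle-treated control cultures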; settings: S. cerevisiae rad52 mutant growth inhibition, hits give high values
How it was run: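 Genetically altered yeast (DNA damage repair defect) treated with compound; inhibition calculated relative to vehicle.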

[17] = at 5.0 µM (retest, dose inferred, filed as 0.5)
[18] = at 50.0 µM (retest, dose inferred, filed as 5.0)

Measured: growth inhibition

Cc1cc(N=Nc2ccc(S(=O)(=O)[O-])cc2)cc(C(=O)[O-])c1[O-].NC1CCCCC1N.[Na+].[Pt+4]
inactive: [1]; at 1.2 µM 3% | [1]; at 3.7 µM 44% | [2]; at 1.2 µM 25% | [3]; at 1.2 µM 34% | [3]; at 3.7 µM 66% | [4]; at 1.2 µM -23% | [4]; [17] 20% | [5]; at 1.2 µM 9% | [5]; [17] 32% | [6]; at 1.2 µM -4% | [6]; at 3.7 µM 52% | [7]; [17] 68% | [8]; at 1.2 µM 5% | [8]; at 3.7 µM 21% | [9]; [17] 49% | [10]; at 1.2 µM -21% | [10]; at 3.7 µM 40% | [10]; [17] 50% | [11]; at 1.2 µM -2% | [12]; at 1.2 µM 7% | [12]; at 3.7 µM 66% | [13]; at 1.2 µM 21% | [13]; at 3.7 µM 63% | [14]; [17] 33% | [15]; at 1.2 µM -26% | [15]; at 3.7 µM 42%
active: [1]; at 11.0 µM 98% | [1]; at 33.0 µM 98% | [1]; at 100.0 µM 98% | [2]; at 3.7 µM 95% | [2]; at 11.0 µM 99% | [2]; at 33.0 µM 99% | [2]; at 100.0 µM 98% | [3]; at 11.0 µM 99% | [3]; at 33.0 µM 99% | [3]; at 100.0 µM 98% | [4]; at 3.7 µM 84% | [4]; at 11.0 µM 98% | [4]; at 33.0 µM 98% | [4]; [18] 98% | [4]; at 50.0 µM 87.7% | [4]; at 100.0 µM 98% | [5]; at 3.7 µM 77% | [5]; at 11.0 µM 99% | [5]; at 33.0 µM 99% | [5]; [18] 99% | [5]; at 50.0 µM 91.2% | [5]; at 100.0 µM 98% | [6]; at 11.0 µM 98% | [6]; at 33.0 µM 98% | [6]; at 100.0 µM 98% | [7]; [18] 99% | [7]; at 50.0 µM 92% | [8]; at 11.0 µM 95% | [8]; at 33.0 µM 99% | [8]; at 100.0 µM 98% | [9]; [18] 97% | [9]; at 50.0 µM 92% | [10]; at 11.0 µM 99% | [10]; at 33.0 µM 98% | [10]; [18] 98% | [10]; at 50.0 µM 90.2% | [10]; at 100.0 µM 98% | [11]; at 3.7 µM 93% | [11]; at 11.0 µM 98% | [11]; at 33.0 µM 98% | [11]; at 100.0 µM 97% | [12]; at 11.0 µM 99% | [12]; at 33.0 µM 99% | [12]; at 100.0 µM 98% | [13]; at 11.0 µM 99% | [13]; at 33.0 µM 99% | [13]; at 100.0 µM 99% | [14]; [18] 98% | [14]; at 50.0 µM 85.8% | [15]; at 11.0 µM 97% | [15]; at 33.0 µM 98% | [15]; at 100.0 µM 98%

O=[n+]1c2ccc(Cl)cc2n([O-])c2ccc(Cl)cc21
inactive: [16]; at 1.2 µM 5% | [16]; at 3.7 µM 12% | [16]; at 11.0 µM 23% | [16]; at 33.0 µM 44% | [16]; at 100.0 µM 57% | [2]; at 1.2 µM 9% | [2]; at 3.7 µM 18% | [2]; at 11.0 µM 35% | [2]; at 33.0 µM 57% | [4]; at 1.2 µM 9% | [4]; at 3.7 µM 19% | [4]; [17] -9% | [4]; at 11.0 µM 39% | [4]; at 33.0 µM 61% | [4]; [18] 47% | [4]; at 50.0 µM -5.4% | [5]; at 1.2 µM -1% | [5]; at 3.7 µM 0% | [5]; [17] 1% | [5]; at 11.0 µM 2% | [5]; at 33.0 µM 9% | [5]; [18] -5% | [5]; at 50.0 µM -1% | [5]; at 100.0 µM 15% | [6]; at 1.2 µM 0% | [6]; at 3.7 µM 2% | [6]; at 11.0 µM 4% | [6]; at 33.0 µM 6%
active: [2]; at 100.0 µM 74% | [4]; at 100.0 µM 81%
